Median seed-adjusted z-score data for 69 sequences are collected here from PubChem BioAssay AID1347426 (Functional Genomics Laboratory (NCATS/FGL), 2020).

The whole screen tested about 31,000 sequences, of which about 1,400 (4.5%) were called active. This excerpt belongs to a sample that is enriched for actives. Unmarked numbers belong to inactive results.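 The calls were made as follows: active = median seed-adjusted z-score above 1 or below -1; inactive = the rest.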

The nature of this assay: Novel Modifiers of Survival Motor Neuron (SMN) Protein: Gene Identification via Genome-wide siRNA Screen.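 Also: luminescence tracks full-length SMN protein made from the SMN2 reporter.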 Conditions: HEK293T SMN2-luciferase reporter, siRNA knockdown, 72 h; actives lie on both sides. An outline of the steps:
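HEK293T cells stably carrying an SMN2 promoter/splicing cassette–luciferase reporter were reverse-transfected with 1 pmol siRNA per well (druggable-genome library, 3 siRNAs per gene) and grown 72 h at 37 °C. Luminescence, normalized to negative-control siRNA and log10-transformed, was scored as MAD.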
(A reporter such as luciferase makes a cellular process visible.)
As to AAGCCUACCAGGUCAAGUATT against EVI5L, the median seed-adjusted z-score was 0.0497.
Turning to GCCUGACAGUGGUAUACAATT against COPZ1, the median seed-adjusted z-score is -1.02 (active).
Take GCCUGAGACCAAAAACAGATT against SLC2A9: the median seed-adjusted z-score is 0.216.
Then AGAGAUACUUCUUAAAUCATT against YAP1, with -0.247; and GCAGAUGACUACAACUUUATT against E2F5, with -0.628; and GCACGGAAAUUCUACAAGATT against ABCA4, with -1.09 (active).
As to GAGUUCCUCUUGGAUCUAATT against CASQ2, the median seed-adjusted z-score was 0.4.
With GAACUAGCACGCAUCAAGATT against PPM1G the figure was 0.073.
As for GCUGUGAGAUUUACUCUGATT against ALAS1, the median seed-adjusted z-score is -1.15 (active).
As for GCACCAGCGAGAGAAGAGATT against PLA2G3, the median seed-adjusted z-score was 0.543.
GAGUCCCAUUUACAGCUAUTT against PFTK2: the median seed-adjusted z-score is -1.16 (active).
As for CGUUCGACCUGAUCGCAAATT against ODZ2, the median seed-adjusted z-score was -0.0233.
On to GACUCUUCUGACUAACAUATT against DACH1, for which the median seed-adjusted z-score was 0.562.
In the case of GGUGCGGAGAGAUGAGAUATT against PPM1M, the median seed-adjusted z-score is 0.
Take GAGCUGACUUUCUGACCAATT against RAB7A: the median seed-adjusted z-score was 0.169.
With AUAACUACCUGAUCAAGAATT against YWHAG the figure was 1.98 (active); with CUCCUUCCCGGAUGAUUUATT against KLF17, -0.131.
On to GAUGCGAUAUUAAUGGGAATT against SMYD4, for which the median seed-adjusted z-score was 0.272.
For GCUUGAAGAGUUUGGCUGGTT against DUSP15, the median seed-adjusted z-score is 0.
In the case of GGAACUUACUACAACUCCATT against TMPRSS6, the median seed-adjusted z-score is 1.29 (active).
Take GAUCUACCGAAUACAAGAATT against GPR171: the median seed-adjusted z-score was -0.449.
Then CGCUUACAAGGUCAACAUUTT against S1PR3, with -0.0931.
With GAUGAUUACAUAUCAGAGATT against ZNF630 the figure was -0.533.
As to UGCCCGCUGUAGAUGAGAATT against APOC2, the median seed-adjusted z-score was -0.0599.
With GAAGAACUCGAUCAGCUAATT against MYH4, the median seed-adjusted z-score was -1.8 (active).
With CGUGUCAAAUAUUGGAUUATT against KLB the figure was 0.221.
Consider AACUCUUCAGGUGAAGAUATT against SLC8A2, for which the median seed-adjusted z-score is 0.
Then UGAACUACGUGACCGCGAATT against ELAVL1, with 0.316.
Then CAUUCGAUCUAGCAAAUUATT against TUBB1, with -0.289; and CAAGCAUAUUAAUGAGGUUTT against DYRK1A, with -1.3 (active); and GCACGACUUUGUACUCAGATT against HES5, with -0.00853.
In the case of GGGAGAGUGGUGAACGUAUTT against CBR1, the median seed-adjusted z-score was -0.6.
Regarding CUCUCUCUGCAACACCUUUTT against SLC39A3, the median seed-adjusted z-score is 0.0298.
As for GCACUCAUGUCAUACUGAATT against LIPA, the median seed-adjusted z-score is 0.535.
In the case of ACAUCCGAGUUUAUCCUGATT against SFRS9, the median seed-adjusted z-score was -0.144.
As for GAAGAGAACUUCUGCCGUATT against MST1, the median seed-adjusted z-score is -1.47 (active).
As for AGUGGACAACAGAACAAUATT against SNRPG, the median seed-adjusted z-score was -3.09 (active).
Take GCCUGACCAUCUCCAUUGUTT against USH1C: the median seed-adjusted z-score was -0.164.
For the sequence CAAGGUUGAUGGGCGUGUATT against HNRNPA3, the median seed-adjusted z-score is 0.915.
Then CAUUAACAUUGUUCGCAAATT against ACO2, with -1.57 (active); and CCAUCUUGGUAAUGCCCAUTT against HTR1D, with -0.155.
CAGUCAACCUGAUUUGAGATT against SOX7: the median seed-adjusted z-score was -0.387.
Regarding GGACCAGACAACGAACUGATT against RNF135, the median seed-adjusted z-score is 0.581.
With GAAGUGUUUGAAUCUCGUATT against AKAP3 the figure was 0.0138; with CUACAAGCAUCGAUAGUAATT against EIF4G3, -0.0562.
Consider GCAUCGUGGGCAUAGCGUATT against PCSK6, for which the median seed-adjusted z-score is 0.
As for GCAGUACACGAGAAAGUCATT against 1-Sep, the median seed-adjusted z-score was 0.0103.
Take CAUGGACCCUGAUGACAUATT against UROD: the median seed-adjusted z-score was 1.11 (active).
Then GAACUUUCCUGUUACCUUUTT against CD81, with 0; and GGGACAGGCUGCAAAGAAATT against AARS2, with -0.52; and GGUGUUUGAUAUACAGAGGTT against RABL2A, with 0.794.
As to UGCUUGGCGACUUCAGUAATT against AKR1C2, the median seed-adjusted z-score is -0.109.
With GGCUGGACAGUAAUUCAGATT against ANGPTL4 the figure was 1.37 (active); with CUGCCUACGUGAACUGGAUTT against TPSG1, 0; with GUUCAUCUUGAUUCACAAATT against NOC4L, -0.315.
With GGAUGUCGGCAACACGGAATT against MYBPC3 the figure was 0.304.
On to CAAAGACUCUGGAAUGAAUTT against PRICKLE2, for which the median seed-adjusted z-score is -1.12 (active).
On to UCUACAAGCUGGACCCUGATT against MYO1G, for which the median seed-adjusted z-score is -0.907.
For the sequence GAUAUAUCCGAAACCAGUATT against PDGFD, the median seed-adjusted z-score is 0.366.
With GCCUGUGAAGUGAACCUGATT against TMPRSS6 the figure was 1.29 (active); with CCGCUAAUGUUCAAGGACATT against UNC5B, -0.0207; with GCUUUAUGUGGGCUCAUUATT against RBM39, -1.82 (active).
For GCUCAACUCUUAUUAGUCATT against ZNF485, the median seed-adjusted z-score is 0.445.
For GCGGAAAGGUGGACUUUGATT against CABP2, the median seed-adjusted z-score was 0.323.
As for GUAAGCAUUUUAAUUCCAATT against CLCA3, the median seed-adjusted z-score is 0.424.
Turning to UGAGGAUAGUGGGUCUGUATT against MEIS3, the median seed-adjusted z-score is 0.207.
Turning to GCAGCAAGAAGGUAGCACATT against ZNF598, the median seed-adjusted z-score was -0.303.
Take GGGCUGCACCAAAGCCUAUTT against KLF14: the median seed-adjusted z-score was 0.0241.
Take GGACUUGGUUUUUCGUACATT against MED14: the median seed-adjusted z-score is -3.22 (active).
